PubChem BioAssay (NCI)
This is part of a sample that, as a whole, favours compounds with a hit. Of some 83,000 tested, about 20% had one in any assay.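 Cells were grown in 96-well plates and exposed to the test compound at a single concentration for 48 hours; results are reported as percent growth, with values below 10 considered active.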 Activity calls are given as the source filed them.

Legend:
Test in all cases: NCI-60 one-dose screen, 48 h (100 = growth as untreated, 0 = no growth, -100 = all killed)
[1] = system: HCT-15 colon; settings: 10 µM unless noted
[2] = system: SNB-19 CNS; settings: 10 µM unless noted
[3] = system: U251 CNS; settings: 10 µM unless noted
[4] = system: PC-3 prostate; settings: 10 µM unless noted
[5] = system: SK-MEL-5 melanoma; settings: 10 µM unless noted
[6] = system: UACC-62 melanoma; settings: 10 µM unless noted
[7] = system: LOX IMVI melanoma; settings: 10 µM unless noted
[8] = system: SK-MEL-28 melanoma; settings: 10 µM unless noted
[9] = system: SK-MEL-2 melanoma; settings: 10 µM unless noted
[10] = system: EKVX NSCLC; settings: 10 µM unless noted
[11] = system: SN12C renal; settings: 10 µM unless noted
[12] = system: TK-10 renal; settings: 10 µM unless noted
[13] = system: ACHN renal; settings: 10 µM unless noted
[14] = system: CAKI-1 renal; settings: 10 µM
[15] = system: A498 renal; settings: 10 µM unless noted
[16] = system: CCRF-CEM leukemia; settings: 10 µM unless noted
[17] = system: MOLT-4 leukemia; settings: 10 µM unless noted
[18] = system: SNB-75 CNS; settings: 10 µM unless noted
[19] = system: UO-31 renal; settings: 10 µM unless noted

Measured: growth

O=C(/C=C1\C=CN(CCCCF)c2ccccc21)n1ccc2ccccc21
inactive: [1] 102% | [2] 105% | [3] 105% | [4] 103% | [5] 98.8% | [6] 89.2% | [7] 106% | [8] 108% | [9] 103% | [10] 90.7% | [11] 94.6% | [12] 117% | [13] 97.6% | [14] 87.5% | [15] 135% | [16] 96.4% | [17] 105%

NS(=O)(=O)c1ccc(Nc2nc(N/N=C/c3ccc(C(F)(F)F)cc3)nc(Nc3ccccc3)n2)cc1
inactive: [1] 31.3% | [18] 42% | [2] 33.8% | [3] 18.6% | [4] 14.4% | [5] 34.5% | [6] 14.9% | [8] 27.2% | [9] 28.7% | [10] 53.7% | [11] 42.9% | [19] 60.3% | [12] 64.3% | [13] 39.6% | [14] 33.7% | [16] 12%
active: [7] 9.92% | [17] 9.74%

COc1ccc2oc3c4[nH]c5ccccc5c4c4c(c3c2c1)C(=O)N(O)C4=O
inactive: [1] 105% | [18] 89.1% | [2] 95.2% | [3] 106% | [4] 85.8% | [5] 101% | [6] 94.6% | [7] 116% | [8] 106% | [9] 107% | [10] 97.8% | [11] 94.7% | [19] 82.2% | [12] 140% | [13] 97.9% | [14] 80.4% | [15] 75.4% | [16] 91.4% | [17] 116%

Cc1ccc(-c2cc(-c3ccc(N(C)C)cc3)n3c(n2)nc2ccccc23)cc1
inactive: [1] 56.6% | [18] 94% | [2] 50.2% | [3] 56.7% | [4] 47.8% | [6] 35% | [7] 83.5% | [8] 52.9% | [9] 16% | [10] 57.9% | [11] 62.8% | [19] 41.8% | [12] 61.1% | [13] 49.3% | [14] 59.3% | [15] 15.6% | [16] 54.8% | [17] 38.9%
active: [5] -37.6%

C#CCOc1ccc(/C=N/Nc2nc(-c3cc4cc(Br)cc(Br)c4oc3=O)cs2)cc1
inactive: [1] 95.2% | [18] 90.3% | [2] 104% | [3] 96.2% | [4] 88.1% | [5] 98.5% | [6] 88.1% | [7] 102% | [8] 106% | [10] 92.2% | [11] 92.1% | [19] 88.5% | [12] 142% | [13] 98.8% | [14] 88.1% | [15] 85.4% | [16] 94.4% | [17] 62.8%

NCCN1CCN(c2nc(-c3ccccc3)nc3nc(-c4ccccc4)oc23)CC1
active: [1] -66.8% | [18] -77.1% | [2] -19.7% | [3] -51.4% | [7] -90.6% | [8] -85.4% | [10] 2% | [11] -79.4% | [19] -89.2% | [12] -28.7% | [13] -95.4% | [14] -90.1% | [16] 1.25% | [17] -0.256%
inactive: [4] 15% | [5] 78.7% | [6] 101% | [9] 102% | [15] 61.7%

C#C[C@]1(O)CC[C@H]2[C@@H]3CC=C4c5sc(-c6ccc(OC)cc6)nc5CC[C@]4(C)[C@H]3CC[C@@]21C
active: [8] 4.22% | [17] 7.24%
inactive: [1] 46.9% | [18] 22.9% | [2] 63.6% | [3] 42.7% | [4] 28.2% | [5] 85.1% | [6] 33.2% | [7] 45% | [9] 53.8% | [10] 76.8% | [11] 84.2% | [19] 18.9% | [12] 78% | [13] 59.8% | [14] 64.4% | [15] 56% | [16] 26.8%

CN1CCN(c2ccc(C(=O)Nc3cccc(-c4cn(-c5ccc(S(N)(=O)=O)cc5)nn4)c3)cc2C(F)(F)F)CC1
inactive: [1] 41.1% | [18] 64.9% | [2] 86.6% | [3] 59.6% | [4] 69.8% | [5] 90.6% | [6] 82.7% | [7] 23.1% | [8] 72.7% | [10] 89.9% | [11] 92.4% | [19] 86.9% | [12] 117% | [13] 87.6% | [14] 73.8% | [15] 97.6% | [16] 70.8% | [17] 13.2%
